Inconclusive results are not listed. Values without a mark were called inactive. The source made the active and inactive calls. Calls follow the shape of the dose curve; as a rule, active = well fitted curve in the direction sought with a large enough effect; inconclusive = small, poorly fitted or top-dose-only effect, or another doubt; inactive = no such curve, though single readings can be large or run the other way. Bridge positions count the residues as written; N and C are the ends. Square brackets hold non-standard residues; d marks the D form. Side chains are listed from the residue outwards. Peptide text beside a SMILES is read from it. * marks the point of attachment. Phg(4-OMe) = COc1ccc([C@H](N)C(=O)O)cc1; d(aIle) = CC[C@H](C)[C@@H](N)C(=O)O; d(aThr) = C[C@@H](O)[C@@H](N)C(=O)O; NMeF = CN[C@@H](Cc1ccccc1)C(=O)O; Isobutyryl = CC(C)C(=O)*
Assay: HPAF-II 18hr Apoptosis Induction qHTS against the NCATS CANVASS Library (AID 1347360); as to caspase activation: 0% is about no effect
Settings: HPAF-II caspase-3/7 luminescence; series mostly up to 46.1 µM; caspase activation: at the top concentration
Method in brief: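 HPAF-II cells (500/well, DMEM + 10% FBS) were exposed to compounds for 18 hours at 37 degrees C. Caspase-3/7 activity was then read by Caspase-Glo 3/7 luminescence after 15 min at room temperature.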
Potency is read from the fitted curve at half-maximal effect.

SMILES	caspase activation	Potency
Cc1occ2c1C(=O)c1c(cc(O)c(O)c1O)C2=O	-1.79%	
O=C1CC2OCC=C3CN4C5CC3C2[C@@H]2N1c1ccccc1[C@]52C[C@@H]4C1=C[C@H]2C3CC4N(CC[C@@]45c4ccccc4N(C1=O)[C@@H]25)C/C3=C/CO (some centres undefined)	10.7%	
CCC(=O)CCCCC[C@@H]1NC(=O)[C@H]2CCCCN2C(=O)[C@H](C(C)C)NC(=O)[C@H](Cc2cn(OC)c3ccccc23)NC1=O	25.1%	
C/C(=C\[C@H](C)C(=O)CCCC1CC(=O)NC(=O)C1)[C@@H]1OC(=O)/C=C/CC/C=C/[C@H](O)[C@@H](O)[C@@H]1C	9.2%	
C/C=C(/C)c1c(Cl)c(O)c(C)c2c1Oc1c(Cl)c(O)c(Cl)c(C)c1C(=O)O2	-0.0401%	
C=C[C@@]1(C)CC[C@@H]([C@H](C)C(=O)/C=C/C(C)(C)O)O1	-1.32%	
C=CC(CCCCC)C1C(=O)NC(=O)C1C(=O)C1C(/C=C/C)C=CC2CC(C(=O)O)CC(C)C21 (centres undefined)	0.829%	
C=C1CC[C@@H](O[C@H]2C[C@@](O)([C@H](C)NC(=O)c3[nH]c(C)c(Cl)c3Cl)[C@H](O)[C@@H](C)O2)[C@@H]2C=C[C@H](C)C(/C(O)=C3/C(=O)[C@H](C(C)C)N([C@@H]4O[C@H](C)[C@H](OC(N)=O)[C@H](OC(C)=O)[C@@H]4OC)C3=O)[C@@H]12 (some centres undefined)	1.8%	
COc1ccc([C@@H]2CC(=O)c3c(cc(O)c(C/C=C(\C)CCC=C(C)C)c3O)O2)cc1	-1.9% [at 9.19 µM]	
O=c1cc(-c2ccc(O)c(O)c2)oc2cc(O[C@@H]3O[C@H](CO)[C@@H](O)[C@H](O)[C@H]3O)cc(O)c12	-0.501%	
CC[C@H](C)[C@H]1NC(=O)[C@@H](NC(=O)C(C)C)[C@@H](C)OC(=O)[C@H](COC(=O)CNC(C)=O)NC(=O)[C@@H]([C@@H](C)O)NC(=O)[C@H](Cc2ccccc2)N(C)C(=O)[C@H](c2ccc(OC)cc2)NC1=O (Isobutyryl-T[d(aIle)][Phg(4-OMe)][NMeF][d(aThr)]S([Gly-Ac]); ester 1-C)	-2.62%	
C[n+]1cc2cc(C(N)=O)[nH]c3c(=N)c(Cl)c(N)c1c23	-4.83%	
C/C1=C/[C@@H](C)[C@H](O)[C@@H](O)/C=C/CC/C=C/C(=O)O[C@@H]1[C@H](C)C(=O)CCCC1CC(=O)NC(=O)C1	-2.36%	
CC(=O)Oc1cc2c(c(OC(C)=O)c1C1CCc3cc(Cl)c(Cl)n31)C(=O)n1c-2cc(Cl)c1Cl (centres undefined)	1.78%	
COc1ccc2[nH]c3c(c2c1)CCN1C[C@H]2C[C@@H](OC(=O)c4cc(OC)c(OC)c(OC)c4)[C@H](OC)[C@@H](OC)[C@H]2C[C@H]31	-0.859%	
O[C@H]1c2ccccc2-c2c3c(cc4c2[C@@H]1NCC4)OCO3	1.03%	
CC(C)=CC[C@H]1C[C@@]2(CC=C(C)C)C(=O)[C@](CC=C(C)C)(C(=O)C(C(=O)c3ccccc3)=C2O)C1(C)C	2.16%	
C[C@]12CC[C@]3(C1)[C@H](CC2=O)C[C@@H](OC(=O)c1ccccc1)[C@H]1[C@](C)(C(=O)O)CCC[C@@]13C	3.96%	
CC(=O)O[C@H]1c2ccccc2-c2c3c(cc4c2[C@@H]1N(C(C)=O)CC4)OCO3	-1.48%	
C=C[C@](Cl)(CBr)CCC=C(C)C	1.11%	
C=C1CC[C@@H](Br)C(C)(C)[C@]12CC=C(C)C(=O)C2	1.63%	
COc1cc2c(cc1OC)[C@@H](c1ccc3c(c1)OCO3)C(C)C(C)C2=O (some centres undefined)	1.04%	
C[C@H]1C=C[C@H]2CCCC[C@@H]2[C@H]1C(=O)[C@H]1CC2=C(C(=O)O)CCN2C1=O	7.29%	
C/C(=C\[C@H](C)C(=O)/C=C/CC1CC(=O)NC(=O)C1)[C@@H]1OC(=O)/C=C/CC/C=C/C[C@@H](O)[C@@H]1C	7.37%	
CC(C)[C@]12CC[C@@]3(C)[C@H](C)CC[C@H](O)[C@@]3(CC1)c1cc3c(cc12)[nH]c1ccccc13	1.22%	
CC(C)=CCC[C@]12c3cc4c(cc3CC[C@@]1(C)[C@H](C)CC[C@@H]2O)[nH]c1ccccc14	-1.34%	
Oc1ccc(C2Oc3cc(O)c4c(c3[C@@H]2c2cc(O)cc(O)c2)[C@H]2C(c3ccc(O)cc3)c3c(O)cc5c(c3[C@H]2C4c2ccc(O)cc2)[C@H](c2cc(O)cc(O)c2)C(c2ccc(O)cc2)O5)cc1 (some centres undefined)	0.741%	
C=C(C)CC[C@H](Cc1c(O)cc(O)c2c1O[C@H](c1ccc(O)cc1)CC2=O)C(=C)C	2.12%	
COc1cc(/C=C/C(=O)OC[C@@H](Cc2ccc(O)c(OC)c2)[C@@H](COC(=O)/C=C/c2ccc(O)c(OC)c2)Cc2ccc(O)c(OC)c2)ccc1O		8.33 µM (active)

From PubChem BioAssay (NCATS)
